Most compounds without a hit are left out; they make up all but 12% or so of the library.
HP1b binding inh: HP1-beta chromodomain-methylated histone interaction inhibition. AID 540317. P83916. Potency, µM (doses to about 114 µM), most hits filed as inhibitors. 390,000 compounds, 0.56% hits. AlphaScreen HP1-beta / biotin-H3K9me3 peptide binding; also: nearly all actives have a fitted effect of over 70% in size
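Compound inhibition of the preformed complex between 50 nM HP1-beta and 50 nM biotinylated H3K9me3 peptide was read by AlphaScreen. Buffer was PBS pH 7.4 with 0.01% Tween-20. Incubations ran 30 min at room temperature, with 10 ug/mL donor/acceptor beads.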
G9a block: inhibitors of human histone lysine methyltransferase G9a; Q96KQ7; G9a H3K9 monomethylation, AlphaScreen, 2 h; Potency, µM (series often up to 102 µM), most hits filed as inhibitors; 350,000 compounds, 8.8% hits; AID 504332; also: nearly all actives have a fitted effect of over 75% in size
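G9a (20 nM) preincubated 15 min RT with compounds, then 500 nM biotinylated H3K9 peptide and 20 uM SAM added; 2 h RT reaction. Monomethyl-H3K9 product detected by AlphaScreen with anti-H3K9me1 antibody, streptavidin donor and anti-rabbit IgG acceptor beads.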
Sfp inh: Sfp phosphopantetheinyl transferase inhibition | AID 1490 | 310,000 compounds, 3.5% hits | Potency, µM, most hits filed as inhibitors | Biochemical Sfp PPTase activity, qHTS | Q9F4F7;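 also: the enzyme is Sfp with the accession as filed and its product quenches rhodamine fluorescence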
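Reaction rates are the 30-min fluorescence difference (ex 525, em 598 nm) in wells containing 15 nM Sfp, 5 uM rhodamine-CoA and 12.5 uM BHQ-2-YbbR at pH 7.6 with 10 mM MgCl2.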
BAZ2B inh: blocks human BAZ2B. Q9UIF8. 360,000 compounds, 4.4% hits. AlphaScreen BAZ2B-H3K14Ac peptide displacement. Potency, µM (titrated, usually from 114 µM), actives largely listed as inhibitors; also: nearly all actives have a fitted effect of over 60% in size
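Protein-peptide AlphaScreen: BAZ2B 50 nM, b-H3K14Ac 50 nM, 1x PBS pH 7.4 + 0.01% Tween-20. Preincubation 30 min RT; cpd 30 min RT (top 110 uM); beads 20 min RT, light-protected.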
JMJD2A Tudor inh: inhibitors of human JMJD2A Tudor domain | Potency, µM (series often up to 114 µM), actives largely listed as inhibitors | AlphaScreen JMJD2A-Tudor / H3K4me3 peptide binding | 390,000 compounds, 4.4% hits | O75164; also: nearly all actives have a fitted effect of over 50% in size
Target sequence (O75164 whole entry, looked up, the tested form may be a part): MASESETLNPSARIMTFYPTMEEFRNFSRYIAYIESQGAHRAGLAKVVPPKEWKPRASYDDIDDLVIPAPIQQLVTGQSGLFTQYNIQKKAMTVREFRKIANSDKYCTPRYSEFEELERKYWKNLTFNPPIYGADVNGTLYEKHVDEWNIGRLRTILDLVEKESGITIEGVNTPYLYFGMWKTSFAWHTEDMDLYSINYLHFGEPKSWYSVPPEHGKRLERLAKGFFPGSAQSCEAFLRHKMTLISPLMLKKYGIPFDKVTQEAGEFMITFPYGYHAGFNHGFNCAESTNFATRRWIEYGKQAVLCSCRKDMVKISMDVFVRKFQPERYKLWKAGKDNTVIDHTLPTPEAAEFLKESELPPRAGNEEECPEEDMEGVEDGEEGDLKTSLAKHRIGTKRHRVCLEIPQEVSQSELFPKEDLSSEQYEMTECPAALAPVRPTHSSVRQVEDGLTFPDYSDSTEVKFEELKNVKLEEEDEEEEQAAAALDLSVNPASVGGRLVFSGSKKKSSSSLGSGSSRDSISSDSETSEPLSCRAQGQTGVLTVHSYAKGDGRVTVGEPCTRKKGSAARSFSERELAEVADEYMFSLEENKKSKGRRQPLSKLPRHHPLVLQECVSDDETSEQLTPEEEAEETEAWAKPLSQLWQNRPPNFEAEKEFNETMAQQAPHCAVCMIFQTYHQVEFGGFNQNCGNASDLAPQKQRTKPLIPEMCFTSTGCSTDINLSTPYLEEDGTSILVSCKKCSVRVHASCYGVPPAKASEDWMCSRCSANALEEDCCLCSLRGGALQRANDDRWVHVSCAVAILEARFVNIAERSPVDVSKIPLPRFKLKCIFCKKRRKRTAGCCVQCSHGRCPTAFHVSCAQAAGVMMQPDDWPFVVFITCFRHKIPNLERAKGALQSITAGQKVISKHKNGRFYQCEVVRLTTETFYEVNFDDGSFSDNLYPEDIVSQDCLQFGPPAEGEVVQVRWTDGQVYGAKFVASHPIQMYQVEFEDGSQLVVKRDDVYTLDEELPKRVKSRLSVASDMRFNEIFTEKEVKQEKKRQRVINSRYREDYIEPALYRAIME
Each line names hits and unclear results; the compound was inactive in the other large screens; ! = not active in a repeat. Calls follow the shape of the dose curve; as a rule, active = well fitted curve in the direction sought with a large enough effect; inconclusive = small, poorly fitted or top-dose-only effect, or another doubt; inactive = no such curve, though single readings can be large; an effect the other way counts as inactive or inconclusive.

NS(=O)(=O)c1cccc(NC(=O)COC(=O)c2cc(-c3ccc(Cl)cc3)nc3ccccc23)c1	G9a block 35µM
Cc1[nH]c2ccccc2c1-c1csc(NC(=O)CSCCO)n1	G9a block 71µM, BAZ2B inh inconclusive, JMJD2A Tudor inh inconclusive
CC(=O)Oc1ccc2c(=O)c(-c3ccccc3)coc2c1	none
Cc1cc(C)c(NC(=O)CSc2nnc(-c3ccccn3)n2N)c(Cl)c1	BAZ2B inh 14.1µM, JMJD2A Tudor inh 44.7µM
CCOC(=O)N1CCC(N2CCCC(C(=O)c3cccc(OC)c3)C2)CC1 (stereo not drawn)	none
C[C@@H](C(=O)Nc1nc2ccccc2s1)N1C(=O)C2CC=CCC2C1=O (stereo partly drawn)	none
COc1ccc(NC(=O)C2CCN(S(=O)(=O)c3ccc(OC)c(OC)c3)CC2)c(OC)c1	none
C#CCNC(=O)C1=C[C@@H](C2CCCCC2)C[C@@H](OCc2ccc(CO)cc2)O1	none (no result: G9a block)
Cc1ccc2c(CN3CCCCC3C)cc(=O)oc2c1C (stereo not drawn)	none
COC(=O)[C@@H](NC(=O)c1ccc2c(c1)S(=O)(=O)c1ccccc1C2=O)C(C)C	none
CC(=O)c1cc2c(cc1N/C(=N/S(=O)(=O)c1ccc(C)cc1)c1ccccc1)OCO2	none
Cc1ccn2c(Nc3ccc4c(c3)OCCO4)c(-c3cccs3)nc2c1	HP1b binding inh inconclusive, G9a block 14µM, BAZ2B inh 25µM, JMJD2A Tudor inh inconclusive (no result: Sfp inh)
O=C(COC(=O)C1CC1)Nc1ccc([N+](=O)[O-])cc1C(F)(F)F	G9a block inconclusive (no result: Sfp inh)
Cc1c(NC(=O)/C(C#N)=C/c2ccccc2)c(=O)n(-c2ccccc2)n1C	G9a block 70.8µM
O=C(CCC(=O)N1CCOc2ccccc21)NCCN1CCOCC1	none
Cc1ccc(S(=O)(=O)N/N=C/c2cccc([N+](=O)[O-])c2)cc1	G9a block inconclusive
O=C(Cc1ccc(Cl)cc1)Nc1cc(S(=O)(=O)N2CCOCC2)ccc1N1CCCC1	G9a block 44.7µM
NS(=O)(=O)c1ccc(NC(=S)NCc2ccccc2)cc1	HP1b binding inh inconclusive, G9a block 11.2µM, Sfp inh 56.2µM
COc1cc(C2NC(=S)NC3=C2CCc2ccccc23)cc(OC)c1OC (stereo not drawn)	G9a block 10µM
CC(C)NCCCCOc1cccc(Br)c1	G9a block 28µM, BAZ2B inh 50µM, JMJD2A Tudor inh 35µM
COc1ccc(CCNC(=O)C23CCC(C)(C(=O)C2Br)C3(C)C)cc1OC (stereo not drawn)	none (no result: G9a block)
CCC(=O)Nc1ccc(/C(C)=N\NC(=O)c2ccc(OC)cc2)cc1	none
Cc1[nH]c(C(=O)O)c(C)c1C(=O)OC(C)C	none
Cc1ccc(C(=O)CSc2nc(N)cc(=O)[nH]2)cc1	none
OC(COc1ccc2c(c1)OCO2)CN1CCCCC1 (stereo not drawn)	none
Cc1cc(C(F)(F)F)nn1CCCNC(=O)c1cnccn1	none
O=C(O)c1cccc(-c2ccc(/C=C3/SC(=Nc4ccccc4)N(Cc4cccnc4)C3=O)o2)c1	HP1b binding inh inconclusive, G9a block 32µM, Sfp inh 50µM, BAZ2B inh 50µM, JMJD2A Tudor inh 45µM
Cc1oc(-c2ccccc2Cl)nc1CS(=O)(=O)CC(=O)NC(C)CCc1ccccc1 (stereo not drawn)	G9a block inconclusive (no result: Sfp inh)
O=Cc1cccc(OC(=O)/C=C/c2ccco2)c1	HP1b binding inh 14µM, G9a block inconclusive, JMJD2A Tudor inh 35µM
Cc1cc(C)c(C(=O)N2CCCC(CNS(=O)(=O)c3cccs3)C2)o1 (stereo not drawn)	none
CCOc1ccc(/C=N/NC(=O)CN2CCCCCCC2)cc1	HP1b binding inh inconclusive, G9a block 7.94µM, BAZ2B inh 50.1µM, JMJD2A Tudor inh 20µM
CCOc1ccc(C2C=C(c3ccc(C)cc3)Nc3nnnn32)cc1 (stereo not drawn)	G9a block 50.1µM, BAZ2B inh inconclusive
C=CCN=c1scc(C)n1/N=C/c1ccc(O)c(O)c1	G9a block inconclusive, Sfp inh 32µM, BAZ2B inh 40µM, JMJD2A Tudor inh inconclusive
CCOC(=O)CSc1nnc(CSc2nc(N)c3c(C)c(C)sc3n2)n1-c1ccccc1	G9a block 44.7µM
CCCN(CCC)CCCNC(=S)Nc1ccc2nc(N3CCN(CC)CC3)cc(C)c2c1	G9a block 50.1µM
C/C(=N\NC(=O)c1ccncc1)c1ccc(N(C)C)cc1	Sfp inh inconclusive, JMJD2A Tudor inh 18µM
CN(C)c1ccc(CNC(=O)c2ccc3c(c2)N(C)C(=O)C2CCCCN32)cc1 (stereo not drawn)	G9a block 17.8µM, BAZ2B inh 44.7µM, JMJD2A Tudor inh 44.7µM (no result: Sfp inh)
N#C/C(=N\Nc1ccccc1)C(=N)N1CCCCC1	BAZ2B inh inconclusive
Cc1ccc(-c2csc(NC(=O)/C=C/c3ccco3)c2C(=O)O)cc1	Sfp inh 28µM, BAZ2B inh 79µM, JMJD2A Tudor inh inconclusive (no result: G9a block)
COc1ccc(C(=O)O)cc1S(=O)(=O)NCc1ccccn1	BAZ2B inh 71µM, JMJD2A Tudor inh inconclusive
Cc1ccc(C(OCC(O)CN2CCCCC2)c2ccccc2)cc1 (stereo not drawn)	none
CCN(CC)CCOC(=O)C1(c2ccc([N+](=O)[O-])cc2)CCCC1	G9a block 13µM!
CCCc1ccc(C(=O)O/N=C(\N)c2ccccn2)cc1	none
COc1ccc(-n2c3c(cc(C(=O)NNc4ccccc4C)c2=O)C(=O)CC(C)(C)C3)cc1	G9a block 50µM (no result: BAZ2B inh)
O=C(O)COc1ccccc1/C=N/Nc1ccc(S(=O)(=O)Nc2ccc(Cl)cc2)cc1[N+](=O)[O-]	HP1b binding inh inconclusive, G9a block 35µM, BAZ2B inh 35µM, JMJD2A Tudor inh inconclusive
CCn1c(SCC(=O)Nc2cc(C)on2)nnc1-c1ccc(OC)cc1	none
O=C(NCCN1CCCC1=O)C1CCC(=O)N(CCc2ccc(Cl)cc2)C1 (stereo not drawn)	none (no result: G9a block)
CC(C)CN(CC(C)C)c1ccc(/C=N/n2cnnc2)cc1[N+](=O)[O-]	HP1b binding inh inconclusive, G9a block inconclusive, BAZ2B inh inconclusive, JMJD2A Tudor inh 44.7µM
COc1ccc(N2CCN(c3nc4ccc(C)cn4c(=O)c3C=O)CC2)cc1	G9a block 45µM, BAZ2B inh inconclusive, JMJD2A Tudor inh inconclusive
O=C(Nc1ccc(NC(=O)c2ccc(Cl)cc2Cl)cc1)c1ccc2c(c1)OCO2	none
c1ccc2c(c1)COC(CN1CCCCC1)OC2	none (no result: G9a block)
Cc1cc(C)c(C#N)c(=N)o1	G9a block 1.8µM, Sfp inh 14µM, JMJD2A Tudor inh 79µM (no result: BAZ2B inh)
CCN1CCN(C(=O)C2CCN(Cc3cc(Cl)ccc3O)CC2)CC1	HP1b binding inh inconclusive, G9a block 10µM, BAZ2B inh inconclusive, JMJD2A Tudor inh 10µM
Cc1nc2sc(C(c3ccccc3)N3CCC(O)CC3)c(O)n2n1 (stereo not drawn)	none
COCCSc1nnc(NS(=O)(=O)c2ccc(C)cc2)s1	BAZ2B inh inconclusive
C[N+](C)(C)CC(=O)N/N=C/c1c2ccccc2cc2ccccc12	G9a block 35µM, BAZ2B inh 56µM, JMJD2A Tudor inh inconclusive
OC(COCc1ccc2c(c1)OCO2)CN1CCCCC1 (stereo not drawn)	none
CC(=O)N1CCN(c2ccccc2NC(=O)COc2ccccc2C)CC1	none
CCOc1ccc(S(=O)(=O)NCc2ccccn2)cc1NC(=O)c1ccccc1	JMJD2A Tudor inh 7.9µM (no result: Sfp inh)
Cc1c(C(=O)OCC2CCCO2)[nH]c2c1C(=O)CC(c1ccc(N(C)C)cc1)C2 (stereo not drawn)	G9a block 14µM, BAZ2B inh 45µM, JMJD2A Tudor inh 50µM
CCOC(=O)C1(C(F)(F)F)N=C(C(F)(F)F)Nc2ccc(F)cc21 (stereo not drawn)	none

High-throughput results: PubChem, National Center for Advancing Translational Sciences (NCATS)
